Measured values reported in PubChem BioAssay AID434936 (National Center for Advancing Translational Sciences (NCATS), 2010).
Records with an inconclusive call do not appear. The source made the active and inactive calls. Calls follow the shape of the dose curve; as a rule, active = well fitted curve in either direction with a large enough effect; inconclusive = small, poorly fitted or top-dose-only effect; inactive = flat fitted curve, though single readings scatter.

Molecular target: Neuropeptide S receptor (Homo sapiens) (UniProt Q6W5P4)
Test: Confirmation Concentration-Response Assay for Antagonists of the Neuropeptide S Receptor: Robust Characterization of cAMP Signal Transduction
Conditions: CHO-NPSR cells, NPS-stimulated cAMP TR-FRET
From the text: NIH Chemical Genomics Center [NCGC] NIH Molecular Libraries Probe Production centers Network [MLPCN] MLPCN Grant: X01-DA026210-01 Assay Submitter (PI): Heilig, Markus Alexander NCGC Assay Overview: Neuropeptide S receptor (NPSR), previously known as GPR154, is a recently de-orphanized G protein coupled receptor. Its endogenous ligand is the 20 amino acids peptide Neuropeptide S (NPS). […] NPS and its receptor are found in various tissues. Specifically they are highly expressed in brain areas that have been implicated in modulation of arousal, stress and anxiety. Central administration of NPS in mice produces an unusual profile of activity by inducing wakefulness and arousal, while at the same time suppressing anxiety. Therefore, NPSR may represent a novel drug target for the treatment of sleep and anxiety disorders. To identify NPSR antagonists, we developed a cell-based cAMP assay. NPS can stimulate the production of cAMP in Chinese hamster ovary cells stably expressing NPS receptor. This change in intracellular cAMP level can be detected by a homogeneous LANCE cAMP assay based on the TR-FRET (time resolved fluorescence resonance energy transfer) between a europium-labeled cAMP tracer complex and a cAMP-specific antibody labeled with Alexa Fluor 647. The europium-labeled cAMP tracer complex is formed by the tight interaction between Biotin-cAMP (b-cAMP) and streptavidin labeled with Europium-W8044 chelate (Eu-SA). Light pulse at 320 nm excites the europium of the cAMP tracer and the energy emitted is transferred to the Alexa molecule bound to the cAMP antibody, generating a TR-FRET signal at 665 nm. Residual energy from the europium will produce a light at 620 nm. The native unlabeled cAMP from cell lysates competes with the europium-cAMP tracer for antibody binding and reversely reduces the emission signal of Alexa by interrupting FRET between the two labeled molecules. Both emission signals from the FRET donor (620 nm) and the acceptor (665 nm) can be detected by a plate reader in the TRF mode. Expression of result in fluorescence ratio (665 nm/620 nm) helps to normalize differences due to cell density and reagent dispensing. This assay was successfully optimized to a 1536-well plate format. Select compounds from the primary screen (AID 1461) were chosen for confirmation based on potency, efficacy, SAR, and activity across other assays in PubChem and at NCGC. Other compounds are analogs of active compounds from the primary screen. This particular assay uses a high density of sampling across concentration-response space to establish more confidence estimates of potency.
NCGC Assay Protocol Summary: A Chinese hamster ovary (CHO) cell line stably expressing the NPS receptor (CHO-NPSR) was obtained from Dr. Heilig lab at NIAAA and maintained in F-12 Kaighn's media (Invitrogen, Carlsbad, CA, 21127) supplemented with 10 % FBS, 100 units/ml penicillin, 100 ug/ml streptomycin and 250 ug/ml geneticin at 37C, 5% CO2 in a humidified atmosphere. Before the assay, aliquots of cells were frozen and stored at -135C. The assay was performed in 1536-well format. Data are reported for both the ratio of the two emission wavelengths, and also for the component 'donor' channel, Em2=620. […] IC50 values were determined from concentration-response data modeled with the standard Hill equation. NPS 1536-well assay protocol: (1) Fresh or frozen CHO-NPSR cells were suspended in F-12 Kaighn's media supplemented with 10 % FBS, 100 units/ml penicillin and 100 ug/ml streptomycin. Cells were plated at 4 ul/well (1200 cells) to white, tissue culture treated 1536-well plates, and then cultured at 37C, 5 % CO2 for 16 to 30 hours. (2) Add 23 nl/well of compound in DMSO solution. The final titration for each compound was between 0.6 nM and 46 uM. […]

Neuropeptide S receptor (Homo sapiens), sequence (Q6W5P4 whole entry, looked up): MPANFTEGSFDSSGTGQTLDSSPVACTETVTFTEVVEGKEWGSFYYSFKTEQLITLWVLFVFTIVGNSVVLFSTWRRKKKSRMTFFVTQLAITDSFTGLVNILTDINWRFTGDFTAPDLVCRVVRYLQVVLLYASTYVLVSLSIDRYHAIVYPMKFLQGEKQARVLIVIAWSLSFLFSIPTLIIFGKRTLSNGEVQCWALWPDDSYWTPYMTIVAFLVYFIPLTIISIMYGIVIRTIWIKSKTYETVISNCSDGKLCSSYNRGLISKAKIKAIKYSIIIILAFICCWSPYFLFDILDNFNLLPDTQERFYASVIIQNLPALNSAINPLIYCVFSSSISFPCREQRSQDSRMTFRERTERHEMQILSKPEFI

Row | SMILES | Potency
1 | Cc1c(P(=S)(c2ccccc2)c2ccccc2)[n+]2ccccc2n1C/C=C/c1ccccc1 | 44.5 nM (active)
2 | Cc1c(P(=S)(c2ccccc2)c2ccccc2)[n+]2ccccc2n1C | 1670 nM (active)
3 | Cc1c(P(=S)(c2ccccc2)c2ccccc2)[n+]2ccccc2n1CCCc1ccccc1 | 106 nM (active)
4 | Cc1c(P(=S)(c2ccccc2)c2ccccc2)[n+]2ccccc2n1CCc1ccccc1 | 2100 nM (active)
5 | Cc1nc2ccccn2c1P(=S)(c1ccccc1)c1ccccc1 | 17700 nM (active)
6 | Cc1c(P(=S)(c2ccccc2)c2ccccc2)[n+]2ccccc2n1CCCCc1ccccc1 | 1.1 nM (active)
7 | Cc1c(P(=S)(c2ccccc2)c2ccccc2)[n+]2ccccc2n1CCCCCc1ccccc1 | 705 nM (active)
8 | Cc1c(P(=S)(c2ccccc2)c2ccccc2)[n+]2ccccc2n1Cc1ccccc1 | 1250 nM (active)
